Laboratory results taken from PubChem BioAssay AID488969 (Vanderbilt High Throughput Screening Facility, 2010).
Over roughly 110,000 compounds, “z-score” has its median near -0.1; the highest 2% begin near 2. The full list was thinned out, with the highest values kept by preference. The source made the active and inactive calls.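 Rule for the calls: active = z-score in the third read window above 3 or below -3; inactive = the rest.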

Biological target: Metabotropic glutamate receptor 8 (Rattus norvegicus) (UniProt P70579)
Sequence (P70579 whole entry, looked up): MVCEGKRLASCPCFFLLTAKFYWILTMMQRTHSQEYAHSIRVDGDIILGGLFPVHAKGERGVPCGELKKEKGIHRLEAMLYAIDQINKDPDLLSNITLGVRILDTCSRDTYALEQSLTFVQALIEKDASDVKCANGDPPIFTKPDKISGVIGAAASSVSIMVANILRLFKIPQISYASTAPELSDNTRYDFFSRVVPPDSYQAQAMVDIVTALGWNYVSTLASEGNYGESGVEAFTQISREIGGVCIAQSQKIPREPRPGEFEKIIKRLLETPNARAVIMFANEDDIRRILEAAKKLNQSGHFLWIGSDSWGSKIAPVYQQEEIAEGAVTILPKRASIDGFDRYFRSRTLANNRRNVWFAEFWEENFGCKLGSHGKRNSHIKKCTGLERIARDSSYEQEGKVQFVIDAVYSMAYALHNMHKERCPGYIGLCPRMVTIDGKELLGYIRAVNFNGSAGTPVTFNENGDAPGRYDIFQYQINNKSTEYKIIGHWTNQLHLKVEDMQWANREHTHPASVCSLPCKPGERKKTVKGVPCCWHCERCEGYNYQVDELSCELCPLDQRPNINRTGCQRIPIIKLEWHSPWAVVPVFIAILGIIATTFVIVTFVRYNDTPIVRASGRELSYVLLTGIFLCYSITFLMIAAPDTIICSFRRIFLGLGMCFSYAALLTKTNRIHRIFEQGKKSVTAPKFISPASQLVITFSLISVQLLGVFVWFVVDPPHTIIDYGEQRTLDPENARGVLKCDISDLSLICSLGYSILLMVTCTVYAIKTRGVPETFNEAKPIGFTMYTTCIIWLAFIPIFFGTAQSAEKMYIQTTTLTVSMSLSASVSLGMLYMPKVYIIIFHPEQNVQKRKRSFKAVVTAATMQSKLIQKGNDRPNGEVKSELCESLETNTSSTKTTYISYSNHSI
Assay: mGluR8 Gi/Go-coupled signaling modulation – cell-based, rat, thallium flux, HTS, primary screen (AID 488969)
Details: HEK293 rat mGluR8, GIRK (G protein-gated inwardly rectifying potassium channel) thallium flux, FluoZin2; at 10 µM; stronger effect = higher value; submaximal glutamate (EC20) added with thallium

Question: With `O=C(NC(=S)NNC(=O)c1ccc(Cl)cc1Cl)c1cccnc1` as the compound, how does the z-score read?
Answer: Its z-score is -0.129.

Question: With `O=C(CSCCO)Nc1ccccc1` as the compound, how does the z-score read?
Answer: The z-score was 3.04 (active).

Question: With `Cc1oc(-c2ccccc2Cl)nc1CSCC(=O)NC1CCCC1` as the compound, how does the z-score read?
Answer: Its z-score is -0.0255.

Question: For `COc1ccc(CN(C)CC(=O)Nc2cc(OC)c([N+](=O)[O-])cc2C)c(OC)c1`, which z-score is on record?
Answer: The z-score was -0.503.

Question: With `Cc1ccccc1C(=O)NNC(=S)Nc1cccc(C(F)(F)F)c1` as the compound, how does the z-score read?
Answer: Its z-score is -0.0547.

Question: How did the z-score turn out when `COc1cccc(CNn2cnnc2)c1OCc1ccc(F)cc1` was run?
Answer: Its z-score is -0.661.

Question: With `Nc1nc(CSC(=S)N2CCOCC2)nc(Nc2ccccc2)n1` as the compound, how does the z-score read?
Answer: The z-score was 2.25.

Question: `N=c1sccn1CC(=O)Nc1ccc(Cl)c(S(=O)(=O)N2CCOCC2)c1` was tested. Which z-score did it give?
Answer: Its z-score is 0.131.

Question: For `O=C(Nc1ccccc1)N1CCOCC1`, which z-score is on record?
Answer: The z-score was -0.206.

Question: How did the z-score turn out when `O/N=C/c1cc(Br)ccc1OCc1ccc(F)cc1` was run?
Answer: The z-score was -0.142.

Question: Which z-score does the source give for `COc1ccc(NC(=O)/C(Cl)=C(/Cl)S(=O)(=O)Cc2ccc(C)cc2)cn1` here?
Answer: The z-score was -0.418.

Question: With `COc1ccc(-c2oc3ncn(CCN4CCOCC4)c(=N)c3c2-c2ccc(OC)cc2)cc1` as the compound, how does the z-score read?
Answer: Its z-score is 2.6.

Question: How did the z-score turn out when `CCc1ccc(/C=C/C(=O)c2c(C)cc(C)[nH]c2=O)cc1` was run?
Answer: The z-score was -0.106.

Question: How did the z-score turn out when `CN(C)S(=O)(=O)c1cccc(C(=O)NC2CCCc3ccccc32)c1` (stereo unspecified) was run?
Answer: Its z-score is -0.104.

Question: Which z-score does the source give for `O=C(CSc1nc2ccccc2n1CC(=O)N1CCOCC1)N1CCCC1` here?
Answer: The z-score was 0.588.

Question: `CC(C)(C)c1ccc(C(=O)NCc2cccnc2)cc1` was tested. Which z-score did it give?
Answer: Its z-score is 0.116.

Question: How did the z-score turn out when `COc1cc(CNCC(C)C)cc(Br)c1OCC(=O)Nc1ccccc1` was run?
Answer: The z-score was 2.21.

Question: Which z-score does the source give for `CCOC(=O)c1c(-c2ccccc2)nnn1-c1nc(OC)nc(N2CCOCC2)n1` here?
Answer: Its z-score is -0.476.

Question: With `Cc1ccc(NC(=O)COC(=O)c2sccc2C)cc1S(=O)(=O)N1CCOCC1` as the compound, how does the z-score read?
Answer: Its z-score is 1.38.

Question: `CCCS(=O)(=O)N1CCC(C(=O)NCc2ccco2)CC1` was tested. Which z-score did it give?
Answer: Its z-score is 0.18.

Question: `CCc1cc(-c2n[nH]c(=S)n2CC(C)C)cs1` was tested. Which z-score did it give?
Answer: The z-score was 1.12.

Question: For `CCOC(=O)c1c(CN(CC)CC)oc2cc(Br)c(O)cc12`, which z-score is on record?
Answer: The z-score was -1.27.

Question: How did the z-score turn out when `Cn1c(=O)[nH]c(=O)c2c1nc(NCCCn1ccnc1)n2Cc1ccc(F)cc1` was run?
Answer: The z-score was 0.613.

Question: With `Cn1c(=O)c2c(nc(SCc3ccccc3)n2Cc2ccc(Cl)cc2)n(C)c1=O` as the compound, how does the z-score read?
Answer: The z-score was -0.333.

Question: Which z-score does the source give for `COc1ccc(Cn2c(=S)[nH]c3ccsc3c2=O)cc1` here?
Answer: The z-score was 3.86 (active).

Question: How did the z-score turn out when `O=C(NOC(=O)c1ccccc1Cl)c1cccs1` was run?
Answer: The z-score was -0.383.

Question: For `CC(C)=CCC/C(C)=C/C=N/NC(=O)c1ccccc1[N+](=O)[O-]`, which z-score is on record?
Answer: Its z-score is -0.0423.

Question: Which z-score does the source give for `CC(C)CCn1c(O)c(N=Nc2ccccn2)c2ccccc21` here?
Answer: The z-score was 1.19.

Question: How did the z-score turn out when `CCn1c(CCn2ccnc2C)n[nH]c1=S` was run?
Answer: The z-score was 0.253.

Question: With `Cc1ccccc1C(=O)Nc1ccc2nc3n(c(=O)c2c1)CCC3` as the compound, how does the z-score read?
Answer: Its z-score is 3.87 (active).

Question: Which z-score does the source give for `Cc1ccc(N/C(SCc2ccccc2C)=C(/C#N)C(=O)NCc2ccco2)cc1C` here?
Answer: The z-score was -0.331.

Question: For `S=c1[nH]cc(-c2ccccc2)n1-c1cccc(Cl)c1`, which z-score is on record?
Answer: The z-score was 2.94.

Question: `COC(=O)c1ccc(N2C(=O)CC(Sc3n[nH]c(C)n3)C2=O)cc1` (stereo unspecified) was tested. Which z-score did it give?
Answer: Its z-score is 4.88 (active).

Question: With `O=C(COc1ccc(Cl)cc1Cl)Nc1noc2ccccc12` as the compound, how does the z-score read?
Answer: Its z-score is 12.9 (active).

Question: `O=C(CN1CCOCC1)Nc1ccc(C2CCCCC2)cc1` was tested. Which z-score did it give?
Answer: Its z-score is 2.23.

Question: Which z-score does the source give for `O=C(O)C1C2C=CC(C2)C1C(=O)NCCc1ccncc1` (stereo unspecified) here?
Answer: The z-score was 0.718.

Question: Which z-score does the source give for `Cc1cc(C(=O)Nc2ccc(S(=O)(=O)Nc3onc(C)c3C)cc2)c(C)o1` here?
Answer: The z-score was 0.0164.

Question: For `COC(=O)Nc1cc(C)nc2ccccc12`, which z-score is on record?
Answer: The z-score was 0.301.

Question: For `Cc1cc(C)n(-c2nc3ccccc3nc2NCCc2ccccc2)n1`, which z-score is on record?
Answer: Its z-score is -0.16.

Question: Which z-score does the source give for `COc1cccc(OCC(O)CN2C(C)CCCC2C)c1` (stereo unspecified) here?
Answer: The z-score was 0.438.

Question: `CCOC(=O)C1=C(c2ccccc2)Nc2c(c(=O)n(C)c(=O)n2C)C1c1ccc(O)c(OC)c1` (stereo unspecified) was tested. Which z-score did it give?
Answer: The z-score was 0.108.

Question: With `Cc1ccc(C)c(NC(=O)/C(C#N)=C/c2ccc(Sc3nncn3C)c([N+](=O)[O-])c2)c1` as the compound, how does the z-score read?
Answer: Its z-score is -0.0512.

Question: Which z-score does the source give for `O=C(Nc1ccc2c(c1)OCO2)C1CC(c2ccc(Cl)cc2)=NO1` (stereo unspecified) here?
Answer: The z-score was -0.0412.

Question: For `Cc1cc(NS(=O)(=O)c2ccc(NC(=O)Nc3ccccc3)cc2)no1`, which z-score is on record?
Answer: The z-score was 0.82.

Question: How did the z-score turn out when `COC(=O)C1=C(C)N(C)C(=O)NC1c1ccccc1` (stereo unspecified) was run?
Answer: Its z-score is -0.573.

Question: With `O=C(NC1CCCCC1)c1ccccc1-c1ccccc1` as the compound, how does the z-score read?
Answer: The z-score was -0.176.

Question: For `Cc1cc(NC(=O)CSc2nc(C3CC3)nc3sc(C)c(C)c23)no1`, which z-score is on record?
Answer: The z-score was 12.4 (active).

Question: For `O=C(N/N=C\c1ccc(Cl)s1)c1cccs1`, which z-score is on record?
Answer: Its z-score is 8.64 (active).

Question: With `COc1ccc(Cl)cc1NC(=O)CS(=O)(=O)c1cccc2nsnc12` as the compound, how does the z-score read?
Answer: The z-score was 0.107.

Question: For `CCOc1ccc(C2c3c(oc4ccccc4c3=O)C(=O)N2CCCN2CCOCC2)cc1` (stereo unspecified), which z-score is on record?
Answer: Its z-score is -0.851.

Question: With `Cc1ccc(C(=O)c2cn[nH]c2-c2cc(Cl)ccc2O)cc1` as the compound, how does the z-score read?
Answer: The z-score was -0.48.

Question: For `Clc1ccc(Cc2ccc(Cl)nn2)c(Cl)c1`, which z-score is on record?
Answer: The z-score was -0.119.

Question: With `COCCNC(=O)C(=O)N/N=C/c1ccccc1C(F)(F)F` as the compound, how does the z-score read?
Answer: Its z-score is -0.508.

Question: Which z-score does the source give for `O=C(O)CCc1ccc(-c2ccc(F)cc2)n1NC(=O)c1ccco1` here?
Answer: The z-score was 0.168.

Question: How did the z-score turn out when `COc1ccc(-c2nnc(SCc3nnc(-c4ccc(Cl)cc4)o3)n2-c2ccccc2)cc1` was run?
Answer: Its z-score is -1.79.

Question: For `O=C(NN=c1c(=O)c2ccccc2c1=O)c1ccccc1`, which z-score is on record?
Answer: Its z-score is 6.47 (active).

Question: How did the z-score turn out when `CCOC(=O)c1c(NC(NC(C)=O)C(Cl)(Cl)Cl)sc2c1CCCC2` (stereo unspecified) was run?
Answer: Its z-score is -2.34.

Question: With `N/C(=N\OC(=O)c1cccc(Br)c1)c1ccc(Br)cc1` as the compound, how does the z-score read?
Answer: Its z-score is -0.325.

Question: With `CCOc1ccccc1N1CCN(C(=S)NC(=O)C23CC4CC(CC(C4)C2)C3)CC1` as the compound, how does the z-score read?
Answer: Its z-score is 4.1 (active).

Question: How did the z-score turn out when `CCCCOc1ccc(C(C)NC(=O)CCS(=O)(=O)Cc2ccccc2Cl)cc1` (stereo unspecified) was run?
Answer: Its z-score is 0.131.

Question: With `CC1CCC2(CC1)NC(=S)N(c1ccccc1)N2` (stereo unspecified) as the compound, how does the z-score read?
Answer: Its z-score is 0.323.
